Calls of active or inactive are those of the source. Unless noted, no rule for the calls is given here.
Assays:
[1] = A549 cell viability effects, profiling panel, calcein-AM fluorescence, 48 h, basal (AID 1162); conditions: higher = more signal; also: test concentration not given here
[2] = adipocyte viability effects, profiling panel, cell-based, 3T3-L1 adipocytes, calcein-AM fluorescence, 48 h, basal (AID 1163); conditions: 3T3-L1 adipocytes viability, higher = more signal; also: test concentration not given here
[3] = HepG2 cell viability effects, profiling panel, calcein-AM fluorescence, 48 h, basal (AID 1164); conditions: higher = more signal; also: test concentration not given here
[4] = MM1S cell viability effects, profiling panel, calcein-AM fluorescence, 48 h, basal (AID 1165); conditions: higher = more signal;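 also: viability of MM1S multiple myeloma cells under basal unstimulated conditions; test concentration not given here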
[5] = basal RPMI8226 viability, no added stimulus, profiling panel, cell-based, calcein-AM fluorescence, 48 h, PK04 Diversity Set (AID 1166); conditions: higher = more signal; RPMI8226 myeloma viability, calcein-AM fluorescence, 48 h unless noted;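 also: cells grown under basal conditions without added stimulus; test concentration not given here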
[6] = basal HepG2 mitochondrial membrane potential changes, profiling panel, cell-based, JC-1 fluorescence, 24 h, 100 nL compound (AID 1167); conditions: higher = more signal; also: test concentration not given here
[7] = basal 3T3-L1 adipocyte mitochondrial potential changes, profiling panel, cell-based, JC-1 fluorescence, 3T3-L1 adipocytes, 24 h, 100 nL compound (AID 1168); conditions: JC-1 mitochondrial fluorescence; higher = more signal, called active from +8 up or from −8 down unless noted; also: test concentration not given here
[8] = basal RPMI8226 mitochondrial membrane potential changes, profiling panel, cell-based, JC-1 fluorescence, 24 h, 100 nL compound (AID 1169); conditions: higher = more signal; RPMI8226 myeloma, JC-1 mitochondrial potential fluorescence, 24 h unless noted; also: test concentration not given here
[9] = basal MM1S mitochondrial membrane potential changes, profiling panel, cell-based, JC-1 fluorescence, 24 h, 100 nL compound (AID 1170); conditions: higher = more signal; also: test concentration not given here
[10] = A549 lung cancer cell viability effects, profiling panel, resazurin fluorescence, 24 h, PK04 Diversity Set (AID 1171); conditions: higher = more signal, called active from +8 up or from −8 down unless noted; also: test concentration not given here
[11] = HepG2 liver cancer cell viability effects, profiling panel, resazurin fluorescence, 24 h, PK04 Diversity Set (AID 1172); conditions: higher = more signal; also: test concentration not given here
[12] = basal S. cerevisiae growth modulation, no modifier, primary screen, OD600, strain BY4716, 24 h, basal condition (AID 1173); conditions: OD600, 24 h; higher = more signal, called active from +8 up or from −8 down unless noted
[13] = MM1S myeloma cell viability, profiling panel, resazurin fluorescence, basal, 24 h, PK04 Diversity Set (AID 1174); conditions: higher = more signal, called active from +8 up or from −8 down unless noted;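 also: MM1S multiple myeloma cell line; test concentration not given here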
[14] = target: Dihydroorotate dehydrogenase (quinone), mitochondrial (Plasmodium falciparum (isolate 3D7)) (UniProt Q08210); experiment: PfDHODH enzyme inhibitors, primary screen, biochemical, C-terminal His tag, absorbance 600 nm (AID 1175); conditions: DCIP absorbance 600 nm; higher = more signal, called active from +8 up or from −8 down unless noted;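 also: recombinant parasite enzyme with a five histidine tag at its C terminus; test concentration not given here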
Sequence of Dihydroorotate dehydrogenase (quinone), mitochondrial (Plasmodium falciparum (isolate 3D7)) (Q08210 whole entry, looked up): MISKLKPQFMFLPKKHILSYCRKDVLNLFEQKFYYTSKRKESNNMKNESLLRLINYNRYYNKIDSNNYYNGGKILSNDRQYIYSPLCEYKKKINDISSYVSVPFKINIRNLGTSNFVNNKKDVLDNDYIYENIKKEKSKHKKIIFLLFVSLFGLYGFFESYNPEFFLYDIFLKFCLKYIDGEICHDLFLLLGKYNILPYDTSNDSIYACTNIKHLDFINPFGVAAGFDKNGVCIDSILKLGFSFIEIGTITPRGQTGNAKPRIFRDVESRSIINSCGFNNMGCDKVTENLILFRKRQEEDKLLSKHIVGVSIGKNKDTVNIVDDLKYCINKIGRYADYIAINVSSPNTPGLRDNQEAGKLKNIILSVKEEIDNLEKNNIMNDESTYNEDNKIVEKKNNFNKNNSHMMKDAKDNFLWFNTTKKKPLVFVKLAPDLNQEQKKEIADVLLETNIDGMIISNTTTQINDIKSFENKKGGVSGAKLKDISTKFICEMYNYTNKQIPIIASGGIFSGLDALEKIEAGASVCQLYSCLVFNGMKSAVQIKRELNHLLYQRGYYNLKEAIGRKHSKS

[15] = P. aeruginosa biofilm formation inhibitors, primary screen, strain PAO1, LB-PBS medium, absorbance 600 nm (AID 1176); also: test concentration not given here; conditions: P. aeruginosa PAO1 growth/biofilm, A600, 12 h; higher = more signal
[16] = S. cerevisiae RM11-1a growth modifiers, primary screen, strain RM11-1a, OD600, basal, 24 h (AID 1177); conditions: OD600, 24 h; higher = more signal, called active from +8 up or from −8 down unless noted;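 also: cultures grown under basal conditions with no added stressor; test concentration not given here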
[17] = E. coli acrAB mutant growth effects, primary screen, E. coli filamentation inducers, strain DRC39, OD650, 24 h (AID 1178); conditions: higher = more signal, called active from +8 up or from −8 down unless noted;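 also: growth measured as culture turbidity by optical density at 650 nm; test concentration not given here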
[18] = E. coli acrAB mutant growth effects, primary screen, E. coli filamentation inducers, strain DRC39, OD650, 48 h (AID 1179);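 also: screen aims at cell division blockers that make cells filament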; conditions: E. coli DRC39 delta-acrAB growth, higher = more signal, called active from +8 up or from −8 down unless noted
[19] = RPMI8226 myeloma cell viability, profiling panel, resazurin fluorescence, basal, 24 h, PK04 Diversity Set (AID 1180); conditions: higher = more signal; RPMI8226 viability, resazurin fluorescence, 24 h unless noted;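 also: RPMI8826 multiple myeloma cell line at 5000 cells per well; test concentration not given here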
[20] = target: E3 ubiquitin-protein ligase XIAP (Homo sapiens) (UniProt P98170); experiment: XIAP binders, primary screen, biophysical, small-molecule microarray, fluorescence 635 nm (AID 1181); conditions: small-molecule microarray binding, higher = more signal;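 also: score merges 667 nm emission and signal to noise over triplicate slides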
Sequence of E3 ubiquitin-protein ligase XIAP (Homo sapiens) (P98170 whole entry, looked up): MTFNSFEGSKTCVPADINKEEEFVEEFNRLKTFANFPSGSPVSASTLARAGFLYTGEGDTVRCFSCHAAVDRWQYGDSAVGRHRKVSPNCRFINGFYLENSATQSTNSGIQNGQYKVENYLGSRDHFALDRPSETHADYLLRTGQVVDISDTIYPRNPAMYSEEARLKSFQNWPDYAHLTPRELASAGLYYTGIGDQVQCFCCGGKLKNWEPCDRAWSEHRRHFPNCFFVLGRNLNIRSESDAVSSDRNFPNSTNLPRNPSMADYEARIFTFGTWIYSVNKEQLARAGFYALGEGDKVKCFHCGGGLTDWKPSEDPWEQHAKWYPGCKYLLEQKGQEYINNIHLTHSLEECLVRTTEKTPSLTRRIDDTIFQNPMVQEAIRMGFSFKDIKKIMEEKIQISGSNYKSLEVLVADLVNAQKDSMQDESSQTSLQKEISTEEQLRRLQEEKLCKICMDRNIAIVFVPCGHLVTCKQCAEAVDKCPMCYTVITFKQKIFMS

Row | Compound | z-score [1] | z-score [2] | z-score [3] | z-score [4] | z-score [5] | z-score [6] | z-score [7] | z-score [8] | z-score [9] | z-score [10] | z-score [11] | z-score [12] | z-score [13] | composite z-score [14] | z-score [15] | z-score [16] | z-score [17] | z-score [18] | z-score [19] | composite z-score [20]
1 | CCCc1cc2c(n1CCO)C(C)C1CN(C(=O)c3ccccc3)C(C)(C(=O)OC)C21 (stereo not given) | -0.981 | 0.348 | 0.436 | -1.38 | -0.875 | 0.156 | -0.962 (inactive) | 0.719 | -0.379 | -1.04 (inactive) | -1.6 | 0.262 (inactive) | -1.68 (inactive) | -0.349 (inactive) | -0.0703 (inactive) | 0.168 (inactive) | -0.681 (inactive) | -0.127 (inactive) | -1.85 | 0.612
2 | C=C(CC1(C(C)NP(=O)(c2ccccc2)c2ccccc2)CC1)c1ccccc1 (stereo not given) | -2.12 | 0.844 | -1.07 | -3.18 | -4.71 | -2.36 | -0.793 (inactive) | -0.819 | -0.133 | 2.93 (inactive) | 0.901 | -16.1 (active) | 0.794 (inactive) | -0.626 (inactive) | 1.38 (inactive) | -16 (active) | -0.628 (inactive) | -0.645 (inactive) | 2 | 0.525
3 | CCOC(=O)[C@H]1CC=C2C(=O)Oc3ccccc3[C@@H]21 | -0.961 | -0.214 | -1.13 | -1.35 | -0.132 | -0.417 | 0.846 (inactive) | 0.979 | -1.08 | 0.991 (inactive) | 0.867 | -10.4 (active) | -0.848 (inactive) | 0.188 (inactive) | 0.381 (inactive) | -1.43 (inactive) | -0.475 (inactive) | -1.11 (inactive) | -0.575 | -0.0727
4 | CCOC(=O)[C@H]1CC=C2C(=O)Oc3ccc(Br)cc3[C@@H]21 | -2.46 | -0.556 | -2.35 | -2.9 | -3.93 | 1.36 | 0.599 (inactive) | 0.407 | 0.132 | 0.234 (inactive) | 0.328 | -17 (active) | -0.595 (inactive) | -0.89 (inactive) | 0.477 (inactive) | -14 (active) | -0.936 (inactive) | -0.568 (inactive) | -0.0544 | 0.355
5 | O=P(c1ccccc1)(c1ccccc1)N1CC2(CC2)CC(O)(c2ccccc2)C1 (stereo not given) | -1.76 | -0.388 | -1.15 | -0.183 | -0.475 | -0.846 | -0.654 (inactive) | 0.232 | -0.372 | -0.488 (inactive) | -0.561 | 0.12 (inactive) | -1.03 (inactive) | -0.001 (inactive) | 0.315 (inactive) | 0.445 (inactive) | -0.32 (inactive) | 0.158 (inactive) | -1.22 | 0.143
6 | CN1CCc2nc(CO)c(CO)cc2C1 | 1.18 | 0.593 | 0.0749 | -1.02 | 0.672 | 0.302 | -0.23 (inactive) | 0.38 | 1.04 | 0.515 (inactive) | 0.328 | 1.31 (inactive) | 0.692 (inactive) | 0.693 (inactive) | -0.188 (inactive) | 1.18 (inactive) | 0.0008 (inactive) | -0.019 (inactive) | 1.42 | -0.144
7 | COC(=O)[C@H]1[C@@H](O)[C@@]2(O)c3c(OC)cc(OC)cc3O[C@@]2(c2ccc(OC)cc2)[C@@H]1c1ccccc1 | -2.35 | -1.63 | -2.23 | -3.46 | -3.35 | -2.69 | -0.0573 (inactive) | -0.727 | -1.19 | -4.41 (inactive) | -2.12 | -0.795 (inactive) | -3.65 (inactive) | -0.447 (inactive) | 0.511 (inactive) | 0.452 (inactive) | 0.945 (inactive) | 0.669 (inactive) | -4.1 | -0.245
8 | COc1cc2c(cc1O)C=[N+](C)CC2 | 1.82 | 0.775 | 0.496 | -0.0896 | 0.245 | 0.424 | 0.964 (inactive) | -0.0385 | -0.635 | -1.52 (inactive) | -0.365 | 0.248 (inactive) | -0.765 (inactive) | -1.7 (inactive) | 0.158 (inactive) | -0.756 (inactive) | 0.313 (inactive) | 1.42 (inactive) | -0.383 | 0.0613
